HP1b binding inh – HP1-beta chromodomain-methylated histone interaction inhibition; AlphaScreen HP1-beta / biotin-H3K9me3 peptide binding; Potency, µM (series often up to 114 µM), hits mostly inhibitors; 390,000 compounds, 0.56% hits; AID 540317; also: nearly all actives have a fitted effect of over 70% in size
Target sequence (P83916 whole entry, looked up): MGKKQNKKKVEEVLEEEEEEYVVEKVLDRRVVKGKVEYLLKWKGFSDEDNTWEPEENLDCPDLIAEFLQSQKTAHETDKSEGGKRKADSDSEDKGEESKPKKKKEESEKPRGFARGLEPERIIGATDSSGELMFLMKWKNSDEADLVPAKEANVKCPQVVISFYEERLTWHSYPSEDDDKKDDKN
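AlphaScreen: HP1-beta (50 nM) preformed 30 min with biotin-H3(1-18)K9me3 peptide (50 nM) in PBS pH 7.4, 0.01% Tween-20. Compound added for 30 min at RT, then streptavidin donor/nickel chelate acceptor beads (10 ug/mL) for 30 min.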
BAZ2B block – blocks human BAZ2B | Q9UIF8 | AID 504333 | 360,000 compounds, 4.4% hits | Potency, µM (doses to about 114 µM), hits mostly inhibitors | AlphaScreen BAZ2B-H3K14Ac peptide displacement; also: nearly all actives have a fitted effect of over 60% in size
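BAZ2B 50 nM plus b-H3(5-23)K14Ac 50 nM, PBS pH 7.4/0.01% Tween-20, 30 min RT; compound added (max 110 uM), 30 min RT; streptavidin donor/Ni-chelate acceptor beads 10 ug/mL final, 20 min dark; AlphaScreen read.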
Sfp PPTase inh – blocks B. subtilis Sfp PPTase activity; Potency, µM, hits mostly inhibitors; Q9F4F7; Biochemical Sfp PPTase activity, qHTS; 310,000 compounds, 3.5% hits; AID 1490;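 also: the enzyme is Sfp with the accession as filed and its product quenches rhodamine fluorescence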
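Fluorescence-quenching assay with 15 nM Sfp, 5 uM rhodamine-CoA and 12.5 uM BHQ-2-labelled ybbR peptide in pH 7.6 Hepes/MgCl2 buffer. Enzyme was pre-incubated with compound for 15 min at room temperature. Rate was taken from the 30-min fluorescence change (525/598 nm).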
G9a block – inhibitors of human histone lysine methyltransferase G9a | G9a H3K9 monomethylation, AlphaScreen, 2 h | Potency, µM (series often up to 102 µM), usual class: inhibitors | 350,000 compounds, 8.8% hits; also: nearly all actives have a fitted effect of over 75% in size
Target sequence (Q96KQ7 913-1193 limits assumed): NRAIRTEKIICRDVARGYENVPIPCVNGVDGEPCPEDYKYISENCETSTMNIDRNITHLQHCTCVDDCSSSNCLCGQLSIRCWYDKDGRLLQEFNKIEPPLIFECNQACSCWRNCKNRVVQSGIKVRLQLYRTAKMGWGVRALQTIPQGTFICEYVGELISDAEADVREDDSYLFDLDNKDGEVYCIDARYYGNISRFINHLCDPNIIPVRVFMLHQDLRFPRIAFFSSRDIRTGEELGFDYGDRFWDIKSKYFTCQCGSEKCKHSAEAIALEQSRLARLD
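G9a (20 nM) was preincubated 15 min with compound, then reacted 2 h at room temperature with 500 nM biotin-H3K9 peptide and 20 µM SAM. Monomethyl-H3K9 detected by AlphaScreen using anti-H3K9me1 antibody.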
JMJD2A Tudor inh – blocks the human JMJD2A Tudor domain; AlphaScreen JMJD2A-Tudor / H3K4me3 peptide binding; AID 504339; Potency, µM (series often up to 114 µM), hits mostly inhibitors; 390,000 compounds, 4.4% hits; also: nearly all actives have a fitted effect of over 50% in size
12-hLO cuvette – confirmation of human 12-lipoxygenase inhibitors, 8HQ series round 1; shares compounds with BAZ2B block; purified 12-hLO, cuvette UV 234 nm product formation; Potency, µM, actives largely listed as inhibitors; 35 compounds, 60% hits;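 active = compounds that slowed 12-hLO product formation enough to yield a measured IC50 potency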
KDM4E inh – blocks human JMJD2E demethylase activity; shares compounds with BAZ2B block; JMJD2E demethylase, FDH-coupled NADH fluorescence (FDH is formaldehyde dehydrogenase); Potency, µM (highest dose often 57 µM), most hits filed as inhibitors; 130 compounds, 89% hits; AID 493212
ME-1 growth – ME-1 cell growth inhibition; shares compounds with BAZ2B block; ME-1 cell proliferation, ATP luminescence, 48 h; Potency, µM (series often up to 56.1 µM), usual class: inhibitors; 140 compounds, 20% hits; AID 504370
Numbers stand for hits; – = inactive; ? = inconclusive; · = no result shown; [ ] = remark or other dose. Hits are enriched below; roughly 12% of the tested compounds scored in any of these assays. Unless noted, calls follow the shape of the dose curve; as a rule, active = well fitted curve in the direction sought with a large enough effect; inconclusive = small, poorly fitted or top-dose-only effect, or another doubt; inactive = no such curve, though single readings can be large; an effect the other way counts as inactive or inconclusive.

SMILES	HP1b binding inh	BAZ2B block	Sfp PPTase inh	G9a block	JMJD2A Tudor inh	ME-1 growth	others
Cc1nc2ccc(NC(=S)N3CCOCC3)cc2nc1C	–	–	–	45µM	–	–
CC(=O)c1cc(-c2ccccc2)[nH]c1N1CCOCC1	–	?	?	?	?	·
CC(=O)NC(c1ccco1)c1cc(Cl)c2ccc(N(C)C)nc2c1O (stereo not given)	·	50µM	·	?	·	·	12-hLO cuvette=–;KDM4E inh=20µM
Cc1ccn2c(NCc3ccco3)c(-c3ccccc3)nc2c1	–	·	·	·	?	·
Cc1cccc(C)c1NC(=S)N(CCN(C)C)C(C)c1ccccn1 (stereo not given)	–	·	–	–	–	–
Nc1nc(-c2ccccc2)c(N=Nc2cccc3ccccc23)s1	?	8.9µM	–	10µM	11µM	–
C[C@H](CO)N1C[C@H](C)[C@@H](CN(C)S(=O)(=O)c2ccc(F)cc2)Oc2ccc(NC(=O)c3ccncc3)cc2C1=O	–	·	·	·	–	·
C=CCOC[C@@H]1CN2[C@H](c3ccc(Br)cc3)[C@@H](C)CC[C@H]2C(=O)O1	·	·	–	·	·	·
CCC(=O)NC(c1ccco1)c1cc(Cl)c2cccnc2c1OC (stereo not given)	–	–	·	–[12.7 µM]	–	·	12-hLO cuvette=–;KDM4E inh=32µM
COc1cc(C(=O)N2CCN(C(=O)C3CCCO3)CC2)cc(OC)c1OC (stereo not given)	–	–	·	–[2.33 µM]	–	·
O=C1OCC2OC(O)C(O)C(O)C2OC(=O)c2cc(O)c(O)c(O)c2-c2c(O)c(O)c3oc(=O)c4c(c(O)c(O)c5oc(=O)c2c3c54)-c2c1cc(O)c(O)c2O (stereo not given)	·	0.71µM	3.5µM	?	·	?
CC1CCCCN1Cc1c(O)ccc2c(=O)c(-c3ccc(Cl)cc3)c(C(F)(F)F)oc12 (stereo not given)	–	–	·	–	–	·
CC(=O)NC(c1ccco1)c1cc(Br)c2cccnc2c1O (stereo not given)	·	28µM	·	–[12.7 µM]	·	·	12-hLO cuvette=2µM;KDM4E inh=29µM
NC[C@@H](O)c1ccc(O)c(O)c1	·	·	?	?	89µM	–
Cc1ccc(C)c(NC(=S)N(CCN(C)C)C(C)c2ccccn2)c1 (stereo not given)	–	·	–	–	–	–
CC(c1ccccn1)N(CCN(C)C)C(=S)Nc1cccc(F)c1 (stereo not given)	–	?	–	–[12.7 µM]	–	–
O=C(O)/C=C\C(=O)Nc1ccccc1F	–	–	–	?	–	·
CC(=O)NC(c1ccco1)c1cc(Cl)c2cccnc2c1O (stereo not given)	·	32µM	·	–[12.7 µM]	·	·	12-hLO cuvette=3µM;KDM4E inh=32µM
O=c1c(-c2cc(O)c(O)c(O)c2)coc2cc(O)c(O)c(O)c12	·	·	–	–[2.33 µM]	·	–
CCC(=O)NC(c1cc(Cl)c2cccnc2c1O)c1cccn1C (stereo not given)	·	·	·	·	?	·	12-hLO cuvette=3.8µM;KDM4E inh=–
O=C(CSc1ccc(-c2ccccn2)nn1)NCc1ccccc1	–	18µM	–	–	?	–
Nc1nc(-c2ccccc2)c(N=Nc2ccccc2Cl)s1	18µM	10µM	–	10µM	13µM	–
CCOc1ccc(NC(=O)c2ccccc2SC)cc1	–	–	–	–	–[11.4 µM]	·
COc1ccc(/C=N/NC(=O)CNC(=O)c2ccncc2)cc1OC	–	–	–	–	–	·
COc1ccccc1Nc1nnc(SCc2cc(=O)n3ccsc3n2)s1	–	–	–	?	–	·
CCn1ccnc1CN(C)Cc1c(C(=O)N2CCCCCCC2)nc2ccc(Cl)cn12	–	–	–	–	–	·
CN(c1cccc(NC(=O)c2ccccc2N(Cc2ccccc2)S(C)(=O)=O)c1)S(C)(=O)=O	–	–	–	–[0.501 µM]	–	·
Cc1ccc(-c2nnc(SCC#N)n2N)cc1	–	–	–	?	–	·
N#CC(C#N)=Cc1ccc(OC(=O)c2ccccn2)cc1	–	8.9µM	45µM	2.5µM	7.9µM	?
O=[N+]([O-])c1c(C(Cl)Cl)nn(-c2ccccc2)c1N1CCCC1	?	13µM	–	?	25µM	–
